Screening data as filed in PubChem.
MCL1-BIM inh – inhibitors of MCL1 binding to BIM-BH3, primary screen, biochemical, fluorescence polarization | Induced myeloid leukemia cell differentiation protein Mcl-1 (Homo sapiens), Q07820 | GST-MCL1 / FITC-Bim-BH3 fluorescence polarization | inhibition, % at 10.9 µM | actives 0.68% (n = 320,000);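 active = inhibition above the mean inhibition of all tested compounds plus 3 SD, set per campaign, cut at about 40% in these data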;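 note: higher means more loss of mP so more displacement of Bim peptide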
Target sequence (Q07820 whole entry, looked up): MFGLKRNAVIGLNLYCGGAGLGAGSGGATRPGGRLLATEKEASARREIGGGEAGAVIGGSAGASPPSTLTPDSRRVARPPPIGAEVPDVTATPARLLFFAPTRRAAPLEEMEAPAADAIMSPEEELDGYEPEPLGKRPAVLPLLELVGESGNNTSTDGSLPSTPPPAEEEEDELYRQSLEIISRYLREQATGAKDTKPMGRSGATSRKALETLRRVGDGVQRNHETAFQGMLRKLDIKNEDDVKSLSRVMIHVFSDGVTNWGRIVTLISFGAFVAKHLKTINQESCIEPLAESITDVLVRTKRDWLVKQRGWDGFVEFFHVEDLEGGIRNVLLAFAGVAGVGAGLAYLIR
CR mimetic SO – reduction of superoxide in aged yeast, primary screen, HTS. actives 0.18% (n = 330,000). superoxide response (% of plate mean), % at 10 µM. S. cerevisiae aged cells, superoxide DHE fluorescence; active compounds read low;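 active = superoxide response under a set limit, about three screen SD below normal, cut at about 65% in these data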;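 note: yeast aged for seven days with compound at 30 °C before DHE staining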
BCLXL inh – inhibitors of human Bcl-xL, primary screen, biochemical, fluorescence polarization, HTS | Bcl-2-like protein 1 (Homo sapiens), Q07817 | GST-Bcl-xL / FITC-Bim BH3 peptide fluorescence polarization | inhibition, % at 10.9 µM | actives 0.7% (n = 320,000);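 active = inhibition above the mean of all tested compounds plus 3 SD, cutoff set per campaign, cut at about 30% in these data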;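 note: inhibitors lower millipolarization by displacing the labeled peptide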
Target sequence (Q07817 whole entry, looked up): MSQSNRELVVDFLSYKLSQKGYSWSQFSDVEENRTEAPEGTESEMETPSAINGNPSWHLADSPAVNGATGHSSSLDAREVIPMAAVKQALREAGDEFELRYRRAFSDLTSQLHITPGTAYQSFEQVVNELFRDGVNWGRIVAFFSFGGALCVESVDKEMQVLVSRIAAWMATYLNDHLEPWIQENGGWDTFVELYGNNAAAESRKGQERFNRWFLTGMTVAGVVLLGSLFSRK
MEX-5 binding – MEX-5 zinc finger RNA-binding disruptors – biochemical, C. elegans, fluorescence polarization, MLPCN library, primary screen; AID 1832, 2009; actives 0.38% (n = 300,000); activity score (negative = inhibition of binding), % at 10 µM; MEX-5/FITC-TCR2 RNA binding; active compounds read low; Zinc finger protein mex-5 (Caenorhabditis elegans), Q9XUB2;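 active = inhibition past about -25% in most replicates, and total fluorescence under double the plate's negative control median, limit read from the data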
GLD-1 TGE inh – GLD-1/TGE RNA complex disruptors, primary screen, biochemical, fluorescence polarization; Female germline-specific tumor suppressor gld-1 (Caenorhabditis elegans), Q17339; AID 2280, 2010; actives 0.44% (n = 320,000); inhibition, % at 5.96 µM; purified GLD-1 + fluorescein TGE RNA;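 active = percent inhibition above a per-plate cutoff, the plate mean of test compounds plus 3 SD, cut at about 30% in these data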
LANA-H2A inh – blockers of LANA interaction with H2A/H2B – biochemical, FP readout, HTS, primary screen. actives 0.6% (n = 320,000). AID 2629, 2010. inhibition, % (test concentration not listed). cell-free LANA-H2A/H2B peptide, fluorescence polarization; in the data active = inhibition mostly above about 10%, no sharp cut-off; inactive = mostly below about 6.7%
Superoxide pick – superoxide lowering in aged yeast cells, confirmation, cherry picked compounds; shares compounds with CR mimetic SO; AID 434994, 2010; actives 1% (n = 850); S. cerevisiae aging, superoxide DHE fluorescence; active compounds read low; superoxide response (% of plate), % at 10 µM;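 active = superoxide signal below 65% of the plate average of sample wells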;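 note: cells aged with compound for 7 days at 30 degrees C before staining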
DHE counter – DHE quenching or ROS scavenging interference in aged yeast, artefact control for yeast caloric restriction mimetic project, S. cerevisiae BY4741, flow cytometry. shares compounds with CR mimetic SO. DHE fluorescence; active compounds read low. fluorescence response, % at 10 µM. 850 tested, under 10 active. AID 435000, 2010;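 active = fluorescence response below 15%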;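 note: lower means stronger quenching of DHE signal or ROS scavenging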
Of the large screens only hits and unclear results are named; the others gave an inactive call (follow-up assays come after a bar, where shown). The list is not random: actives were taken first. Their share in the collection is about 1.9%.

NC(=O)c1ccc(NC(=O)C2CC(=O)N(c3ccc4c(c3)OCCO4)C2)cc1 (stereo unspecified)	none (no result: MEX-5 binding)
CC(=O)c1ccc(N2CCN(C(=O)c3ccc(Br)cc3)CC2)c(F)c1	none | Superoxide pick inactive | DHE counter inactive
COC(=O)c1ccc(NC(=O)CN2CCN(c3ccccn3)CC2)cc1	none | Superoxide pick inactive | DHE counter inactive
COc1cc(C)c(/C=C(\C#N)C(=O)Nc2cccc(C)c2)cc1C(C)C	CR mimetic SO 50 | Superoxide pick inactive | DHE counter inactive
CC(C)(C)OC(=O)CC1(C#N)c2ccccc2C(Br)=CN1C(=O)c1ccccc1 (stereo unspecified)	none
N#CCc1nn(-c2ccccc2)c2ncnc(N)c12	none | Superoxide pick inactive | DHE counter inactive
O=C(CN(Cc1ccco1)Cc1ccco1)Nc1cc(S(=O)(=O)N2CCCCC2)ccc1Cl	none (no result: MEX-5 binding)
Cn1cccc1C(=O)Nc1ccc(Cl)c(S(=O)(=O)N2CCCCC2)c1	none (no result: MCL1-BIM inh, BCLXL inh, MEX-5 binding)
COc1ccc(OCC(O)CNCCOc2ccccc2OC)c(C(C)(C)C)c1 (stereo unspecified)	none
Cc1ccc(S(=O)(=O)N2CCN(C(=O)COC(=O)c3ccc(Cl)nc3)CC2)c(C)c1	none (no result: MEX-5 binding)
COc1ccc(N2CCN(C(=O)c3ccc(C)c(Cl)c3)CC2)cc1	none | Superoxide pick inactive | DHE counter inactive
O=C(COC(=O)c1cc(S(=O)(=O)N2CCOCC2)cs1)c1ccccc1	CR mimetic SO 64 | Superoxide pick inactive | DHE counter inactive
CCC(c1nnc(SC(C)C(=O)NC2CC2)n1-c1ccc(OC)cc1)N(C)C (stereo unspecified)	none (no result: MEX-5 binding)
C#CCSc1nnc(-c2ccc([N+](=O)[O-])cc2)o1	CR mimetic SO 54 | Superoxide pick inactive | DHE counter inactive
CC(=O)NC12CC3CC(C1)CC(C(=O)Nc1c(C)n(C)n(-c4ccccc4)c1=O)(C3)C2	CR mimetic SO 62 | Superoxide pick inactive | DHE counter inactive
Cc1ccc(C(=O)N2CCN(c3ncccn3)CC2)cc1	CR mimetic SO 65 (no result: MCL1-BIM inh, BCLXL inh, GLD-1 TGE inh) | Superoxide pick inactive | DHE counter inactive
O=C(CN1CCN(c2ccccn2)CC1)Nc1ccccc1	none (no result: MEX-5 binding) | Superoxide pick inactive | DHE counter inactive
CC1(C)CSC(=S)N1S(=O)(=O)c1ccccc1	CR mimetic SO 58 | Superoxide pick inactive | DHE counter inactive
COc1cccc(Cn2nnc(C(=O)NCc3ccc4c(c3)OCO4)c2N)c1	CR mimetic SO 64 | Superoxide pick inactive | DHE counter inactive
COc1cccc(S(=O)(=O)NC2CCN(C#N)C2)c1 (stereo unspecified)	none (no result: MEX-5 binding)
C[C@H]1COC(=O)[C@H](Cc2ccc(F)cc2)C/C=C\C[C@H](CC(=O)NCCO)C(=O)N1	none (no result: MCL1-BIM inh, BCLXL inh, MEX-5 binding)
Cc1cc(C(=O)N/N=C/c2ccc(-c3ccc([N+](=O)[O-])cc3C)o2)n[nH]1	none
Nn1c(SCC(=O)Nc2ccc3c(c2)OCCO3)nnc1-c1ccccn1	CR mimetic SO 54 | Superoxide pick inactive | DHE counter inactive
Cc1ccc(-c2nnc(Nc3ccc4c(c3)OCO4)c3ccccc23)cc1S(=O)(=O)NC(C)C	none | Superoxide pick inactive | DHE counter inactive
O=C(c1ccc(Cl)cc1)[C@@H]1[C@@H]2C(=O)N(c3ccc(Cl)cc3)C(=O)[C@@H]2C2c3ccccc3C=NN21 (stereo partly specified)	none
COc1ccc(NC(=O)CN(C)C(=O)c2cc3c(cc2Cl)N2CCCCCC2=NS3(=O)=O)cc1	none
O=C(Nc1ccc(F)cc1)C(=O)c1c(O)[nH]c2ccc([N+](=O)[O-])cc12	CR mimetic SO 64 | Superoxide pick inactive | DHE counter inactive
COc1cccc(N=Nc2c(=O)[nH]n3c(C)cc(C)nc23)c1	none
COc1ccccc1CN1CC(C(=O)N(Cc2cnn(C)c2)C(C)C)CCC1=O (stereo unspecified)	none
Cc1nc(C)c(C(=O)O)c(-c2ccsc2)c1C(=O)O	CR mimetic SO 61 | Superoxide pick inactive | DHE counter inactive
Clc1cccc(-c2ccc(C=Nc3ccc(N4CCOCC4)cc3)o2)c1	CR mimetic SO 53 | Superoxide pick inactive | DHE counter inactive
CCOC(=O)c1cc(=O)n(Cc2ccccc2C)c2ccccc12	CR mimetic SO 61 | Superoxide pick inactive | DHE counter inactive
O=C1CCCN1S(=O)(=O)c1ccccc1	none | Superoxide pick inactive | DHE counter inactive
O=S(=O)(c1ccc(Br)s1)N1CCC(Cc2ccccc2)CC1	none
Cc1ccc(-c2nnc(N3CCCCC3)c3ccccc23)cc1S(=O)(=O)N(C)C	none
CC(=O)NN1C(=O)/C(=C\c2ccccc2)SC1=S	none
COc1ccccc1OCCNC(=O)c1ccc(Br)cc1	CR mimetic SO 58 | Superoxide pick inactive | DHE counter inactive
O=C(COc1ccc(-c2nnco2)cc1)N1CCOCC1	none (no result: MCL1-BIM inh, BCLXL inh, MEX-5 binding)
O=C(CN1CCN(c2ccccn2)CC1)Nc1ccc(F)cc1	none | Superoxide pick inactive | DHE counter inactive
CC1(NC(=O)CCNC(=O)c2ccc(C(C)(C)C)cc2)CCS(=O)(=O)C1 (stereo unspecified)	none (no result: MEX-5 binding)
CC1=C(C#N)c2nc(N)c(C#N)c(C)c2/C1=C\c1ccc(C)cc1	none
O=C(CC1Nc2ccccc2NC1=O)NCCCN1CCCCCC1 (stereo unspecified)	none
Cc1cccc(NC(=O)c2cc(C)nc3ccccc23)c1	CR mimetic SO 56 | Superoxide pick inactive | DHE counter inactive
COc1ccccc1NCCC(=O)OCC(=O)Nc1cc([N+](=O)[O-])ccc1F	none (no result: MCL1-BIM inh, BCLXL inh, MEX-5 binding)
Cc1ccc(-c2nnc(Nc3ccc4c(c3)OCO4)c3ccccc23)cc1S(=O)(=O)NCCO	none | Superoxide pick inactive | DHE counter inactive
O=C(NNc1nc(=O)c2cccnc2s1)c1ccccc1O	CR mimetic SO 50 | Superoxide pick inactive | DHE counter inactive
COCCn1c(-c2ccc(-c3ccccc3Cl)o2)nc2c1c(=O)[nH]c(=O)n2CC(C)C	none (no result: MEX-5 binding)
Cc1cc(SCC(=O)NC2(C#N)CCCCC2)nc2c(C)cccc12	CR mimetic SO 64 | Superoxide pick inactive | DHE counter inactive
O=C1/C(=C/c2cccnc2)CCC/C1=C\c1cccnc1	CR mimetic SO 65 (no result: MEX-5 binding, LANA-H2A inh) | Superoxide pick inactive | DHE counter inactive
O=C(NC1CCCCCCC1)c1cc([N+](=O)[O-])ccc1Cl	CR mimetic SO 63 | Superoxide pick inactive | DHE counter inactive
CCOC(=O)NC(=O)/C(C#N)=N/Nc1ccc(F)cc1	none | Superoxide pick inactive | DHE counter inactive
Cc1ccc(-c2nc(N)n(S(C)(=O)=O)n2)cc1	CR mimetic SO 65 | Superoxide pick inactive | DHE counter inactive
CC1CC(C)CN(C(=O)COC(=O)c2ccc3ccccc3n2)C1 (stereo unspecified)	none (no result: MEX-5 binding, LANA-H2A inh)
